Results on 36 compounds are retold here after ChEMBL document CHEMBL3433997, “St. Jude Leishmania screening dataset” (2016).

Common to all, as to format: functional
Test [1] concerns the target Solute carrier family 2, facilitated glucose transporter member 1 (Homo sapiens) (UniProt P11166). The test can be described thus: ST_JUDE_LEISH: Cytotoxicity at 2uM final concentration against transgenic Leishmania Mexicana promastigotes LmGLUT1 that are glucose transport deficient and complemented with the human glucose transporter GLUT1. Activity is measured by DNA content using SYBR green in vitro.

For test [2], the target named is Hexose transporter 1 (Plasmodium falciparum) (UniProt O97467). As to the kind of experiment: ST_JUDE_LEISH: Cytotoxicity at 2uM final concentration against transgenic Leishmania Mexicana promastigotes LmPfHT that are glucose transport deficient and complemented with the Plasmodium falciparum hexose transporter. Activity is measured by DNA content using SYBR green in vitro.

Test [3] has as its target Glucose transporter (Leishmania mexicana) (UniProt O61059). The test can be described thus: ST_JUDE_LEISH: Cytotoxicity at 2uM final concentration against transgenic Leishmania Mexicana promastigotes LmGT2 that are glucose transport deficient and complemented with the L. Mexicana glucose transporter 2. Activity is measured by DNA content using SYBR green in vitro.

Chain of Solute carrier family 2, facilitated glucose transporter member 1 (Homo sapiens) (P11166 whole entry): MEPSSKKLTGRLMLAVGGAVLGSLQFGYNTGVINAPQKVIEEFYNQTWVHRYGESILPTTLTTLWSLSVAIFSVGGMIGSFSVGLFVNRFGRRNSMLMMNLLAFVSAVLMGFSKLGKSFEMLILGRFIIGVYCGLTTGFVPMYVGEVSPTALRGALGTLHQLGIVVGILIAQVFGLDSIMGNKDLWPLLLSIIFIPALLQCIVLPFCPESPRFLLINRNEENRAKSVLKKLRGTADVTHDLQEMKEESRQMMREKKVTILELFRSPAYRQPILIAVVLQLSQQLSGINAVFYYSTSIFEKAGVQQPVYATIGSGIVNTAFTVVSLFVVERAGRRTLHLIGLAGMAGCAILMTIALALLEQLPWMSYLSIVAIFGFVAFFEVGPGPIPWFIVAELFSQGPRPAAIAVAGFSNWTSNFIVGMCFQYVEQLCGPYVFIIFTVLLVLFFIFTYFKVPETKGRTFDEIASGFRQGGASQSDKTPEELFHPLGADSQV

Broadly, the inhibition is the change of the read-out against control, counted positive when it falls. For the compound `CN1CCN(c2nsc3ccc(-c4ccc(NC(=O)Nc5cc(C(F)(F)F)ccc5F)cc4)cc23)CC1`, the inhibition was 5.16% in test [1], 1.74% in test [2] and 2.12% in test [3].

`CCC(=O)NC(c1ccco1)c1cc(Cl)c2cccnc2c1O` (stereo not drawn): the inhibition stood at 12.9% in test [1], 12.3% in test [2] and 10.7% in test [3].

As for `Cc1[nH]c(C)c(-c2cc3ccccc3o2)c(=O)c1Cl`, the inhibition in test [1] was found to be 0.9%; in test [2], 1.79%; in test [3], 0.5%.

As for `CNCCNCc1cccc(-c2ccc(-c3nc4ccccc4[nH]3)s2)c1`, the inhibition turned out to be 1.51% in test [1], 1.53% in test [2] and 5.06% in test [3].

Take `CN(C)C(C)(C)CN(Cc1ccc(-c2ccc(C(F)(F)F)cc2)cc1)C(=O)Cn1c(CCc2cccc(F)c2F)nc(=O)c2ccccc21`: the inhibition in test [1] stood at 1.52%; in test [2], 0.48%; in test [3] it was 0.79%.

In the case of `O=S(=O)(NC1CCN(c2ccnc3cc(Cl)ccc23)C1)c1ccc(C(F)(F)F)cc1` (stereo not drawn), the inhibition in test [1] came to 1.91%; in test [2] it was 1.67%; in test [3], 0.45%.

On to `Cc1ccc(C(=O)Nc2ccc(-c3nc4ccccc4[nH]3)cc2)cc1S(=O)(=O)N1CCOCC1`, for which the inhibition was determined as 2.29% in test [1], 1.71% in test [2] and 0.77% in test [3].

With `COc1cc(C(C)C)ccc1C1CCN(CCCCNC(=O)c2ccc(NC(=O)c3ccc(Cl)cc3)cc2)CC1`, the inhibition in test [1] stood at 4.4%; in test [2], 6.6%; in test [3] it was 3.65%.

Turning to `CCN(CC)C(=O)C1CCCN(C(=O)Nc2cc(C(F)(F)F)cc(C(F)(F)F)c2)C1` (stereo not drawn), the inhibition in test [1] was 0.66%; in test [2], 0.55%; in test [3], -2.05%.

With `O=C(Nc1ccccc1)Nc1ccc(-n2ccc(C(F)(F)F)n2)cc1`, the inhibition in test [1] was 2.55%; in test [2], 2.63%; in test [3], -0.06%.

Consider `CC(C)CN1C(=O)C(c2ccc(F)c(F)c2)=C(O)C1c1ccccc1` (stereo not drawn), for which the inhibition was 1.97% in test [1], 4.04% in test [2] and -7.87% in test [3].

In the case of `Nc1c(I)cc(C(=O)Nc2ccc3nc4c(c(N)c3c2)CCCC4)cc1I`, the inhibition in test [1] amounted to 2.52%; in test [2], 1.16%; in test [3] it was 1.17%.

With `CC1(C)NC(N)=NC(=N)N1OCc1cccs1`, the inhibition in test [1] worked out at 10.6%; in test [2], 7.52%; in test [3], 7.36%.

Turning to `Oc1ccc(CCNc2nc(NCc3ccccc3-c3ccc(C(F)(F)F)cc3)nc(N3CCCNCC3)n2)cc1`, the inhibition in test [1] is 4.27%; in test [2] it was 2.99%; in test [3], 2.83%.

Regarding `CC1CCC2(CC1)NC(N)=NC(=N)N2OCCCCCCCCO` (stereo not drawn), the inhibition in test [1] was determined as 6.99%; in test [2], 4.43%; in test [3], 2.52%.

In the case of `Cc1cccc2nc(-c3cccc(-c4ccc(NC(=O)c5cnccc5C(F)(F)F)cc4)c3)[nH]c12`, the inhibition was 1.18% in test [1], -0.42% in test [2] and 3.44% in test [3].

`Cc1cccc2nc(-c3cccc(-c4ccc(C(=O)NCc5ccccc5S(C)(=O)=O)cc4)c3)[nH]c12`: the figures for the inhibition in test [1], in test [2] and in test [3] were 4.92%, 3.13% and 2.53%, respectively.

Regarding `CCc1nc2ccc(C(=O)OC)nc2n1Cc1ccc2oc(-c3ccccc3N)c(Br)c2c1`, the inhibition was found to be 2.91% in test [1], 2.33% in test [2] and 1.6% in test [3].

With `NC(=O)c1ccccc1OCC(=O)Nc1cccc(-c2ccc(-c3nc4ccccc4[nH]3)cc2)c1`, the inhibition in test [1] stood at 8.01%; in test [2], 6.11%; in test [3] it was 2.43%.

In the case of `CCCc1ccc(S(=O)(=O)Nc2ccc3c(c2)CCC3)cc1`, the inhibition in test [1] amounted to 1.93%; in test [2], 4.05%; in test [3], 3.52%.

For `CC(C)C[C@H](NC(=O)c1ccc(OCCN2CCOCC2)cc1)C(=O)N[C@H](/C=N/N(C)C(=O)c1ccccc1)CCc1ccccc1`, the results for the inhibition in test [1], in test [2] and in test [3] were 3.84%, 8.34% and 2.75%, respectively.

For the compound `N#Cc1ccc2c(c1)CCN(CCC1CCC(NC(=O)c3cc4ccccc4[nH]3)CC1)CC2` (stereo not drawn), the inhibition in test [1] stood at 8.94%; in test [2] it was 5.71%; in test [3], 6.21%.

Turning to `COc1cc(NC(=O)/C=C/c2ccc(-c3ccccc3)cc2)ccc1OCCN(C(C)C)C(C)C`, the inhibition in test [1] is 60.5%; in test [2] it was 55.8%; in test [3] it was 23.4%.

Take `COc1c(C2CCN(CCCCNC(=O)c3ccc(-c4ccc(Cl)cc4)c(OCC(N)=O)c3)CC2)ccc2c1CCCC2`: the values for the inhibition in test [1], in test [2] and in test [3] were 4.52%, 3.3% and 5.11%, respectively.

As to `CC(C)(CNC(=O)C1CCN(CCOc2ccc(Cl)cc2)CC1)c1nc(-c2ccc(Cl)c(O)c2)c(-c2ccncc2)[nH]1`, the inhibition in test [1] is 0.46%; in test [2], 1.55%; in test [3], -0.21%.

For `CC(=O)Nc1ccc(C(=O)Nc2cccc(-c3ccc(-c4nc5cc(F)ccc5[nH]4)s3)c2)cn1`, the inhibition in test [1] was determined as 0.96%; in test [2], 1.55%; in test [3] it was 2.75%.

Regarding `O=C(Nc1ccc([N+](=O)[O-])cc1Cl)c1cc(Br)cc(Cc2ccccc2)c1O`, the inhibition in test [1] turned out to be 3.27%; in test [2], 3.32%; in test [3], 2.81%.

Take `COc1ccccc1CCNc1nc(C)cc(N[C@@H](CC(C)C)C(=O)Nc2ccccc2)n1`: the inhibition was 4.84% in test [1], 6.02% in test [2] and -0.58% in test [3].

Turning to `COc1ccc(-c2ccc(CNC(=O)c3ccc(Cl)cc3)c(F)c2)cc1CN1CCCN(C)CC1`, the inhibition in test [1] was 3.27%; in test [2], 0.3%; in test [3] it was 1.71%.

As for `CCOC(=O)c1c(C)noc1Nc1ccc(OC)cc1`, the results for the inhibition in test [1], in test [2] and in test [3] were 1.87%, 2.32% and 2.21%, respectively.

As to `O=C(Nc1cccc(-c2cccc(-c3nc4cc(F)ccc4[nH]3)c2)c1)c1ccoc1`, the inhibition in test [1] came out at 2.86%; in test [2], 1.64%; in test [3], 4.95%.

Take `Clc1nc(Cl)c2c(ccn2Cc2ccccc2)n1`: the inhibition amounted to 1.47% in test [1], 0.9% in test [2] and 2.54% in test [3].

Regarding `CCc1c(CCNCCc2cccc(CCNCCc3ccc(OC)c(OC)c3CC)c2)ccc(OC)c1OC`, the inhibition in test [1] is 2.06%; in test [2], -1.49%; in test [3], 0.27%.

Turning to `O=C(Nc1ccc(N2CCN(Cc3cccc(F)c3)CC2)cc1)c1cccs1`, the inhibition in test [1] stood at 3.08%; in test [2] it was 2.27%; in test [3] it was 4.59%.

In the case of `COc1ccc(NC(=O)Nc2cccc(-c3ccc(-c4nc5cccc(C)c5[nH]4)s3)c2)cc1`, the inhibition in test [1] stood at 6.52%; in test [2] it was 5.29%; in test [3] it was 3.22%.

With `CCCSc1nc2c(c(=O)n1Cc1ccco1)C1(CCCCC1)Cc1ccccc1-2`, the inhibition stood at 1.22% in test [1], 1.9% in test [2] and 1.88% in test [3].
